Active and inactive are the calls of the source. Unless noted, no rule for the calls is given here.
Key:
[1] = A549 cell viability effects, profiling panel, calcein-AM fluorescence, 48 h, basal (AID 1162); details: higher = more signal; also: test concentration not given here
[2] = adipocyte viability effects, profiling panel, cell-based, 3T3-L1 adipocytes, calcein-AM fluorescence, 48 h, basal (AID 1163); details: 3T3-L1 adipocytes viability, higher = more signal; also: test concentration not given here
[3] = HepG2 cell viability effects, profiling panel, calcein-AM fluorescence, 48 h, basal (AID 1164); details: higher = more signal; also: test concentration not given here
[4] = MM1S cell viability effects, profiling panel, calcein-AM fluorescence, 48 h, basal (AID 1165); details: higher = more signal;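 also: viability of MM1S multiple myeloma cells under basal unstimulated conditions; test concentration not given here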
[5] = basal RPMI8226 viability, no added stimulus, profiling panel, cell-based, calcein-AM fluorescence, 48 h, PK04 Diversity Set (AID 1166); details: RPMI8226 myeloma viability, higher = more signal;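 also: cells grown under basal conditions without added stimulus; test concentration not given here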
[6] = basal HepG2 mitochondrial membrane potential changes, profiling panel, cell-based, JC-1 fluorescence, 24 h, 100 nL compound (AID 1167); details: higher = more signal; also: test concentration not given here
[7] = basal 3T3-L1 adipocyte mitochondrial potential changes, profiling panel, cell-based, JC-1 fluorescence, 3T3-L1 adipocytes, 24 h, 100 nL compound (AID 1168); details: JC-1 mitochondrial fluorescence, higher = more signal, called active from +8 up or from −8 down; also: test concentration not given here
[8] = basal RPMI8226 mitochondrial membrane potential changes, profiling panel, cell-based, JC-1 fluorescence, 24 h, 100 nL compound (AID 1169); details: RPMI8226 myeloma, JC-1 mitochondrial potential fluorescence, higher = more signal; also: test concentration not given here
[9] = basal MM1S mitochondrial membrane potential changes, profiling panel, cell-based, JC-1 fluorescence, 24 h, 100 nL compound (AID 1170); details: higher = more signal; also: test concentration not given here
[10] = A549 lung cancer cell viability effects, profiling panel, resazurin fluorescence, 24 h, PK04 Diversity Set (AID 1171); details: higher = more signal, called active from +8 up or from −8 down; also: test concentration not given here
[11] = HepG2 liver cancer cell viability effects, profiling panel, resazurin fluorescence, 24 h, PK04 Diversity Set (AID 1172); details: higher = more signal; also: test concentration not given here
[12] = basal S. cerevisiae growth modulation, no modifier, primary screen, OD600, strain BY4716, 24 h, basal condition (AID 1173); details: OD600, 24 h, higher = more signal, called active from +8 up or from −8 down
[13] = MM1S myeloma cell viability, profiling panel, resazurin fluorescence, basal, 24 h, PK04 Diversity Set (AID 1174); details: higher = more signal, called active from +8 up or from −8 down;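 also: MM1S multiple myeloma cell line; test concentration not given here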
[14] = target: Dihydroorotate dehydrogenase (quinone), mitochondrial (Plasmodium falciparum (isolate 3D7)) (UniProt Q08210); test: PfDHODH enzyme inhibitors, primary screen, biochemical, C-terminal His tag, absorbance 600 nm (AID 1175); details: DCIP absorbance 600 nm, higher = more signal, called active from +8 up or from −8 down;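 also: recombinant parasite enzyme with a five histidine tag at its C terminus; test concentration not given here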
Chain of Dihydroorotate dehydrogenase (quinone), mitochondrial (Plasmodium falciparum (isolate 3D7)) (Q08210 whole entry, looked up): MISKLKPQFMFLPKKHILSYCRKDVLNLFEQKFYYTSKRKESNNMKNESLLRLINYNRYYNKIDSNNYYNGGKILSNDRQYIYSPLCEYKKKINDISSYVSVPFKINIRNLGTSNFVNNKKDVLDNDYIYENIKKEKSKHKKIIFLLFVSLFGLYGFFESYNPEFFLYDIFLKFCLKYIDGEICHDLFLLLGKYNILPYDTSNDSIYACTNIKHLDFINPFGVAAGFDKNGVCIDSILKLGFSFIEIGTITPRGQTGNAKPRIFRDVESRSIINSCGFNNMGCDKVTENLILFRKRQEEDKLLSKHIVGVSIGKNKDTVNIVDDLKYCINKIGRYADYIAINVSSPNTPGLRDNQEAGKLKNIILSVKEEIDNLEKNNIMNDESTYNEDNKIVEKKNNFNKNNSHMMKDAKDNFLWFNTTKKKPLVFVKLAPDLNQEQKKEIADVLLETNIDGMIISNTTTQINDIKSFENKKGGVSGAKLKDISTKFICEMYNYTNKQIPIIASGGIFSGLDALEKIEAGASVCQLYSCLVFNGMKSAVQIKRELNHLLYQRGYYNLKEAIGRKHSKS

[15] = P. aeruginosa biofilm formation inhibitors, primary screen, strain PAO1, LB-PBS medium, absorbance 600 nm (AID 1176); also: test concentration not given here; details: P. aeruginosa PAO1 growth/biofilm, A600, 12 h; higher = more signal
[16] = S. cerevisiae RM11-1a growth modifiers, primary screen, strain RM11-1a, OD600, basal, 24 h (AID 1177); details: OD600, 24 h, higher = more signal, called active from +8 up or from −8 down;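 also: cultures grown under basal conditions with no added stressor; test concentration not given here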
[17] = E. coli acrAB mutant growth effects, primary screen, E. coli filamentation inducers, strain DRC39, OD650, 24 h (AID 1178); details: higher = more signal, called active from +8 up or from −8 down;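 also: growth measured as culture turbidity by optical density at 650 nm; test concentration not given here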
[18] = E. coli acrAB mutant growth effects, primary screen, E. coli filamentation inducers, strain DRC39, OD650, 48 h (AID 1179);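 also: screen aims at cell division blockers that make cells filament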; details: E. coli DRC39 delta-acrAB growth, higher = more signal, called active from +8 up or from −8 down
[19] = RPMI8226 myeloma cell viability, profiling panel, resazurin fluorescence, basal, 24 h, PK04 Diversity Set (AID 1180); details: higher = more signal;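 also: RPMI8826 multiple myeloma cell line at 5000 cells per well; test concentration not given here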
[20] = target: E3 ubiquitin-protein ligase XIAP (Homo sapiens) (UniProt P98170); test: XIAP binders, primary screen, biophysical, small-molecule microarray, fluorescence 635 nm (AID 1181); details: small-molecule microarray binding, higher = more signal;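 also: score merges 667 nm emission and signal to noise over triplicate slides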
Chain of E3 ubiquitin-protein ligase XIAP (Homo sapiens) (P98170 whole entry, looked up): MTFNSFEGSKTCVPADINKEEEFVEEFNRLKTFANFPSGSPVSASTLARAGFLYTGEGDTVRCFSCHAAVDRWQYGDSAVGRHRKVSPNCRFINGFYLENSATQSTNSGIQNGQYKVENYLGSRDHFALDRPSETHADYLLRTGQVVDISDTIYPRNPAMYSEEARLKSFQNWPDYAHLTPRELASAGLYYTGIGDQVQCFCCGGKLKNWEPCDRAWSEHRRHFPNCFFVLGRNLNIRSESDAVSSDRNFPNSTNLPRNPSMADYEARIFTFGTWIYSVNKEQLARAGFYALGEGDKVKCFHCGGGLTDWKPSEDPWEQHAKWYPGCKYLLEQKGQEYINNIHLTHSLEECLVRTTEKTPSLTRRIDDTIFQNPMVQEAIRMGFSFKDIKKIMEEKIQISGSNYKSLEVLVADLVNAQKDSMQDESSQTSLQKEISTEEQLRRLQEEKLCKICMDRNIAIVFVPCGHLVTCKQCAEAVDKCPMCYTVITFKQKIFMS

SMILES	z-score [1]	z-score [2]	z-score [3]	z-score [4]	z-score [5]	z-score [6]	z-score [7]	z-score [8]	z-score [9]	z-score [10]	z-score [11]	z-score [12]	z-score [13]	composite z-score [14]	z-score [15]	z-score [16]	z-score [17]	z-score [18]	z-score [19]	composite z-score [20]
CCOc1cc(C(O)C2C=CC3C(=O)N(c4ccccc4)C(=O)C3N2Nc2ccccc2)ccc1O (stereo not given)	-0.0398	-1.24	0.992	-3.04	0.461	-1.32	-2.33 (inactive)	0.279	-0.817	0.314 (inactive)	-0.147	-2.46 (inactive)	-1.07 (inactive)	0.392 (inactive)	1.1 (inactive)	1.16 (inactive)	-0.345 (inactive)	-0.649 (inactive)	-0.0963	-0.189
CC1(C)[C@@H]2CC(C(O)C3C=CC4C(=O)N(c5ccccc5)C(=O)C4N3Nc3ccccc3)=C[C@H]1C2 (stereo not given in full)	-1.66	-1.16	-1.16	-0.528	-0.209	-1.79	-1.46 (inactive)	0.263	-0.527	-0.158 (inactive)	0.0594	-3.01 (inactive)	-0.852 (inactive)	0.232 (inactive)	0.711 (inactive)	-0.0064 (inactive)	-0.441 (inactive)	-0.328 (inactive)	-1.08	0.169

Source: PubChem BioAssay
